Bioassay records from PubChem BioAssay.
ANO1 activ: activates or potentiates the mouse TMEM16A chloride channel; 340,000 tested, 0.3% active; HEK293 TMEM16A/YFP-H148Q/I152L, iodide quench fluorescence; hits give low values; B-score at 10 µM; AID 623877; Q8BHY3;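 active = fluorescence-ratio B-score plate-corrected deviation score at least 3 library SD below zero, with starting fluorescence score within 5 deviations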;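 note: channel opened by trigger with iodide after compound preincubation; score built on the fluorescence ratio of max minus min over baseline; more negative score means more quench and so TMEM16A activation or potentiation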
Target sequence (Q8BHY3 whole entry, looked up): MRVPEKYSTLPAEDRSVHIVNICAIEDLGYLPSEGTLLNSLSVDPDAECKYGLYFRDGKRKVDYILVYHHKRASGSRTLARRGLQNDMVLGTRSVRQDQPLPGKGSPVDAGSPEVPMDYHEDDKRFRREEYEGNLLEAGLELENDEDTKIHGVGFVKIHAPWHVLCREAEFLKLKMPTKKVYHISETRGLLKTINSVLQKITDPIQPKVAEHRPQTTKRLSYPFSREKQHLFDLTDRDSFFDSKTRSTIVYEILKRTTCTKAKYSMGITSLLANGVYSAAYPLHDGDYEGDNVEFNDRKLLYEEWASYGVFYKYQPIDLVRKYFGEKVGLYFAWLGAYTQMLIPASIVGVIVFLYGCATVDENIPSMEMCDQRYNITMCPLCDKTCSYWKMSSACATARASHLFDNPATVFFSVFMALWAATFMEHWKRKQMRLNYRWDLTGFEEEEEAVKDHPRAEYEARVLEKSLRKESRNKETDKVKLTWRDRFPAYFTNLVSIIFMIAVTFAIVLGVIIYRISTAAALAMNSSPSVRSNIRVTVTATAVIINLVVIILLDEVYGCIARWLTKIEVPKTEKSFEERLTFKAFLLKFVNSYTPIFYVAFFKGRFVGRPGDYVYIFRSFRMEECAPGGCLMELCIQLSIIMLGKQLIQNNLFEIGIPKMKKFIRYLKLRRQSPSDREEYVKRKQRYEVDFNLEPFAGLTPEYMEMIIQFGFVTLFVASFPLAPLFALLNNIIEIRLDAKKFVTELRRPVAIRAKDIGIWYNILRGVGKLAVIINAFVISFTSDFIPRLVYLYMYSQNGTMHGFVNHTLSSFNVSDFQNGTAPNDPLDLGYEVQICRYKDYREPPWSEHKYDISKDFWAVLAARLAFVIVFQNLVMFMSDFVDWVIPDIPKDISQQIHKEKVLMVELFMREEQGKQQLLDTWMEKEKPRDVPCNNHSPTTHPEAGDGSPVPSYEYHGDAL
TLR4 MyD88 comp: TLR4-MyD88 interaction inhibition in cells; O00206+Q99836; HeLa CL3-4 TLR4/MyD88 BLA complementation, FRET ratio; inhibition, % at 8.4 µM; 200,000 tested, 0.18% active; in the data active = inhibition above about 25%
GRK2 aptamer HTS: inhibitors of human GRK2 displacing RNA aptamer. P25098. bead flow cytometry, FAM-aptamer displacement from GRK2. inhibition of aptamer binding, % at 10 µM. 330,000 tested, 0.59% active;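 active = inhibition of aptamer binding above 40%, roughly 3 SD of noise, on plates passing a quality check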;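 note: median bead fluorescence of bound FAM aptamer so fluorescent compounds give negative values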
TLR9-MyD88 block: blocks human TLR9 binding to MyD88; Q9NR96+Q99836; CHO BLA complementation TLR9-MyD88, CCF4 FRET ratio; inhibition, % at 4.98 µM; 340,000 tested, 0.21% active;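 active = inhibition above the mean over all tested compounds plus 3 SD, cut at about 21% in these data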
NOD2-RIPK2 inh: NOD2-RIPK2 protein interaction inhibition | 360,000 tested, 0.38% active | O43353 | inhibition, % at 4.98 µM | CHO BLA complementation NOD2-RIPK2, CCF4 ratio | AID 624267; in the data active = inhibition above about 21%
TMEM16A inh: inhibitors of mouse TMEM16A calcium-activated chloride channel; Q8BHY3; HEK293 TMEM16A/YFP iodide influx fluorescence, ionomycin; normalized B-score (activity score, 25-100; higher = stronger inhibition) at 10 µM; 310,000 tested, 1.2% active; AID 588511;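 active = ratio plate-corrected score three or more library SD toward inhibition, starting fluorescence score within five deviations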;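 note: score derived from kinetic fluorescence span divided by baseline fluorescence per well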
TMEM16A reconf: reconfirmed blocker of mouse TMEM16A calcium-activated chloride channel | 2,300 tested, 39% active | shares compounds with TMEM16A inh | HEK293 TMEM16A/YFP-H148Q, iodide quench fluorescence; ionomycin added to raise cell calcium | inhibition, % at 10 µM;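 active = mean duplicate percent inhibition, scaled so buffer wells are 0 and the reference blocker 100, over three buffer SD above buffer mean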
HEK293 Ca mobil: alters calcium mobilization in TMEM16A HEK293 cells, counter-screen; shares compounds with TMEM16A inh; TMEM16A/YFP HEK293, Fluo4 calcium mobilization; calcium response (% of ionomycin), % at 10 µM; 2,300 tested, 2% active; AID 652231;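 active = duplicate-averaged calcium signal over 20% of the ionomycin maximum, relative to buffer baseline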;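 note: each well's signal is peak minus trough fluorescence divided by its pre-addition baseline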
YFP-HEK293 quench: counter-screen for TMEM16A inhibitors: effect in parental YFP-HEK293 cells | iodide YFP quench, ionomycin | shares compounds with TMEM16A inh | YFP ratio F(max-min)/F0 at 10 µM | 2,300 tested, under 10 active;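 active = yellow fluorescent protein signal ratio exceeding the buffer control mean by over 5 SD of those controls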;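 note: ratio is mean of duplicate wells from kinetic YFP trace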
ClC-1 rat inh: blocks the rat ClC-1 voltage-dependent chloride channel. ratio percent, % at 10 µM. CHO ClC-1-YFP, iodide influx fluorescence quench; iodide control reads 0, buffer control 100. 2,300 tested, under 10 active. shares compounds with TMEM16A inh;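 active = duplicate-mean ratio percent above the mean of iodide-only control wells, which defines zero, plus 5 of their SD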;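 note: higher percent means stronger block of ClC-1 iodide influx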
Large screens that a line does not name were inactive (follow-up assays come after a bar, where shown). Hits are enriched below; roughly 2.2% of the tested compounds scored in any of these assays.

CS(=O)(=O)N(CC(=O)NCCSCc1ccccc1Cl)c1ccc(F)cc1	none (no result: TLR4 MyD88 comp)
CCc1cc(=S)n2c([nH]c3ccccc32)c1C#N	TMEM16A inh 100 | TMEM16A reconf 26.0% | HEK293 Ca mobil inactive | YFP-HEK293 quench inactive | ClC-1 rat inh inactive
Clc1ccc(-c2nnc(CSc3nnc(-c4cccs4)n3Cc3ccccc3)o2)cc1	TMEM16A inh 25 | TMEM16A reconf 41.5% | HEK293 Ca mobil inactive | YFP-HEK293 quench inactive | ClC-1 rat inh inactive
COc1ccc(S(N)(=O)=O)cc1C(=O)NCC(C)(C)N1CCOCC1	none (no result: TLR4 MyD88 comp)
Cc1onc(-c2ccccc2)c1C(=O)NNC(=S)NC(=O)/C=C/c1ccccc1	none
COc1ccc(CCNC(=O)CCN2C(=O)C(C)Oc3ccc(C)cc32)cc1OC (centres undefined)	TMEM16A inh 100 | TMEM16A reconf inactive | HEK293 Ca mobil inactive | YFP-HEK293 quench inactive | ClC-1 rat inh inactive
CCn1cc(C(=O)O)c(=O)c2cc(F)c(N3CCN(S(=O)(=O)c4ccc(NC(=O)OC)cc4)CC3)cc21	none
Clc1ccc(CCNc2ncnc3nc[nH]c23)cc1	TMEM16A inh 100 | TMEM16A reconf 36% | HEK293 Ca mobil inactive | YFP-HEK293 quench inactive | ClC-1 rat inh inactive
Cn1c(=O)c(=O)n(C)c2cc(S(=O)(=O)N3CCCC3C(=O)NCc3cccnc3)ccc21 (centres undefined)	none (no result: TLR4 MyD88 comp)
O=C(N[C@@H](Cc1c[nH]c2ccccc12)C(=O)O)c1ccccc1Cl	TMEM16A inh 25 | TMEM16A reconf inactive | HEK293 Ca mobil inactive | YFP-HEK293 quench inactive | ClC-1 rat inh inactive
O=C(c1ccc2c(=O)n(Cc3ccc(Cl)cc3)c(=S)[nH]c2c1)N1CCOCC1	none (no result: TLR4 MyD88 comp)
COc1ccc(CNC(=O)c2csc(Cc3ccc(OC)cc3)n2)cc1	none
Cc1ccc(NC(=S)NC(C)CCc2ccccc2)cc1C (centres undefined)	none
CC(CC(=O)N1CCN(c2ccc(C(F)(F)F)cn2)CC1)n1ccnc1 (centres undefined)	none
O=C1NC(=O)C(Cc2c[nH]c3ccccc23)N1 (centres undefined)	none (no result: TLR4 MyD88 comp)
COc1ccc(CC(=O)OCC(=O)N2N=C(c3ccccc3)CC2c2ccc(OC)cc2)cc1 (centres undefined)	none
FC(F)(F)c1cc(C(F)(F)F)c2ccc(N/N=C/c3ccccc3)nc2n1	none
c1ccc(Oc2cccc(OCCCCSc3ncccn3)c2)cc1	TMEM16A inh 100 | TMEM16A reconf inactive | HEK293 Ca mobil inactive | YFP-HEK293 quench inactive | ClC-1 rat inh inactive
CC(=O)COC(=O)CCc1nc2ccccc2[nH]c1=O	none
O=C(OCc1ccccc1)N1C=CC2CC1c1c(Cl)cccc12 (centres undefined)	none (no result: TLR4 MyD88 comp, GRK2 aptamer HTS, TMEM16A inh)
CCO[C@H]1OC(C(=O)N2CCN(Cc3ccc4c(c3)OCO4)CC2)=C[C@@H](c2cn(C(C)=O)c3ccccc23)[C@@H]1CCCO	none
C#CCN1C=C(C(=O)OCC)C(C)NS1(=O)=O (centres undefined)	none (no result: TLR4 MyD88 comp, TMEM16A inh)
Cc1nnsc1C(=O)NC1CCCc2c1cnn2-c1ccc(C(C)(C)C)cc1 (centres undefined)	TMEM16A inh 25 (no result: TLR4 MyD88 comp) | TMEM16A reconf 20.0% | HEK293 Ca mobil inactive | YFP-HEK293 quench inactive | ClC-1 rat inh inactive
COc1ccccc1OCC(=O)Nc1oc(-c2ccccc2)c(-c2ccccc2)c1C#N	TMEM16A inh 25 | TMEM16A reconf 29% | HEK293 Ca mobil inactive | YFP-HEK293 quench inactive | ClC-1 rat inh inactive
Cc1cc(C)n(-c2nc(N(c3ccccc3)c3ccccc3)nc(-n3nc(C)cc3C)n2)n1	TMEM16A inh 100 | TMEM16A reconf 25.5% | HEK293 Ca mobil inactive | YFP-HEK293 quench inactive | ClC-1 rat inh inactive
CC(C)(C)C(=O)COC(=O)CCc1nc2ccccc2[nH]c1=O	TMEM16A inh 25 | TMEM16A reconf inactive | HEK293 Ca mobil inactive | YFP-HEK293 quench inactive | ClC-1 rat inh inactive
O=C(Nc1ccc(F)cc1F)c1cc(-c2ccco2)on1	TMEM16A inh 100 | TMEM16A reconf inactive | HEK293 Ca mobil inactive | YFP-HEK293 quench inactive | ClC-1 rat inh inactive
O=C(Nc1cccc2ccccc12)c1ccc2sc([C@@H]3O[C@H](CO)[C@H](O)[C@H](O)[C@H]3O)nc2c1	none (no result: ANO1 activ, TLR4 MyD88 comp, GRK2 aptamer HTS, TLR9-MyD88 block, TMEM16A inh)
O=C(/C=C/c1cccc(Cl)c1)NCCN1CCOCC1	none
COCCn1c(SCC(=O)Nc2cc(C)on2)nnc1C(C)C	none (no result: TLR4 MyD88 comp)
COc1ccc(C(=O)C2CCN(CC(=O)Nc3ccccc3F)CC2)cc1	TMEM16A inh 25 (no result: TLR4 MyD88 comp) | TMEM16A reconf inactive | HEK293 Ca mobil inactive | YFP-HEK293 quench inactive | ClC-1 rat inh inactive
COc1ccc(CN2CCC(C(=O)Nc3ccc(Oc4ccccc4)nc3)CC2)cc1F	TMEM16A inh 25 (no result: TLR4 MyD88 comp) | TMEM16A reconf inactive | HEK293 Ca mobil inactive | YFP-HEK293 quench inactive | ClC-1 rat inh inactive
N#Cc1nc(N2CCCC2)nc(N2CCCC2)n1	TMEM16A inh 100 | TMEM16A reconf 22.0% | HEK293 Ca mobil inactive | YFP-HEK293 quench inactive | ClC-1 rat inh inactive
COc1ccc(C(=O)/C=C/c2cn(CC(O)CN3CCN(C)CC3)c3ccccc23)cc1OC (centres undefined)	none (no result: TLR4 MyD88 comp) | TMEM16A reconf inactive | HEK293 Ca mobil inactive | YFP-HEK293 quench inactive | ClC-1 rat inh inactive
COc1ccc(CCNC(=O)N2c3ccccc3Sc3ccccc32)cc1	TMEM16A inh 100 | TMEM16A reconf 53% | HEK293 Ca mobil inactive | YFP-HEK293 quench inactive | ClC-1 rat inh inactive
CCN1C/C(=C/c2ccc(OC)c(O)c2)C(=O)/C(=C/c2ccc(OC)c(O)c2)C1	none
O=C(Nc1ccc(S(=O)(=O)Nc2ccc(F)cc2)cc1)c1ccc(CN2CCOCC2)cc1	TMEM16A inh 25 | TMEM16A reconf 39% | HEK293 Ca mobil inactive | YFP-HEK293 quench inactive | ClC-1 rat inh inactive
COc1ccc(OC2(C)CCN(Cc3ccc(-c4ccccc4)o3)C2)cc1 (centres undefined)	none (no result: ANO1 activ, TLR4 MyD88 comp, GRK2 aptamer HTS, TLR9-MyD88 block, TMEM16A inh)
C=CCSC1=C(C#N)C(c2ccc(OCC)cc2)CC(=O)N1 (centres undefined)	TMEM16A inh 100 | TMEM16A reconf inactive | HEK293 Ca mobil inactive | YFP-HEK293 quench inactive | ClC-1 rat inh inactive
C=CCNC(=S)NNc1nc2c(c(=O)[nH]1)C1(CCCCC1)Cc1ccccc1-2	none
